Screening data: PubChem BioAssay, National Center for Advancing Translational Sciences (NCATS)
Pf Dd2 inh: qHTS Primary assay for Inhibitors of Plasmodium falciparum Dd2 growth in vitro. P. falciparum Dd2 growth, SYBR Green, 72 h. Potency, µM (titrated, usually from 28.9 µM), inactives show top-dose activity, negative = inhibition, most hits filed as inhibitors. AID 1347417, 2020. 120,000 tested, 4.3% active; active means well fitted inhibition curve with a large enough effect;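 further: plate controls were DMSO vehicle for no effect and reference drug for full effect; nearly all actives have a fitted effect of over 65% in size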
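Readout: SYBR Green fluorescence, 485 nm excitation, 535 nm emission, after ~16 h lysis at 37C. Before that, Dd2-infected red cells (2.5% hematocrit) grew 72 h with compound, 29 uM top final concentration.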
* marks the source's active call; other numbers are inactive results; i = inactive; [ ] = another dose, or the depositor's remark. The sample as a whole holds a higher share of hits than the screen did. Potency means the concentration at half of the fitted maximal effect.

SMILES	Pf Dd2 inh
Cc1ccc(CN2C[C@H]3CN(C(=O)c4cccnc4)CCN3C2=O)cc1	5%[44.1 µM]
CC1CCCCN1Cc1c(O)ccc2c(=O)c(-c3ccccc3)coc12 (stereo not drawn)	10µM*
CN(CCc1ccccn1)[C@@H]1[C@H](O)[C@H](CO)O[C@@H]1CNC(=O)Nc1ccc(OC(F)(F)F)cc1	i
C=CCN1CCN(C(=O)[C@@H]2C[C@@H](O)CN2C2CCN(C(=O)c3cccc(OC)c3)CC2)CC1	-18%
O=C(O)C[C@@H]1CCN(Cc2ccccc2)C[C@@H]1CCN1C[C@@H]2C[C@H](C1)c1cccc(=O)n1C2	-10%
CC(C)C(=O)N1Cc2ccccc2CC2(CCCN(Cc3ccccc3)C2)C1 (stereo not drawn)	3.5µM*
CNC(=O)[C@@H](c1ccc(OC)cc1)N1CCC[C@H]1C(=O)N1CCC1	-7%[44.1 µM]
COc1ccc(-c2noc(CC3CCN(C(=O)c4ccc(C)nc4)CC3)n2)cc1	i
COc1ccccc1N1CCCc2ncc(C(=O)N3CCCC[C@@H]3Cc3ccccc3)cc21	4.5µM*
COc1ccc(C2(C(=O)N3CCC(c4n[nH]c(=O)n4-c4ccccc4)CC3)CC2)cc1	-4%
Cc1ccc(-c2cnc([C@@H]3COCCN3C)[nH]2)cc1	-4%[44.1 µM]
COc1cncc(CN2CC[C@@H]3OCC(=O)N(Cc4ccccc4)[C@H]3CC2)c1	-9%[44.1 µM]
Fc1ccc(-c2noc(-c3ncn4c3COC(c3ccccc3Cl)C4)n2)cc1 (stereo not drawn)	-21%
O=C(Nc1nc2n(n1)C(c1ccc(F)cc1)C=C(c1ccccc1)N2)c1cccc([N+](=O)[O-])c1 (stereo not drawn)	3.2µM*
CCOc1ccc(NC(=O)C2CCN(C(=O)N3CC(C)Oc4ccc(Cl)cc43)CC2)cc1 (stereo not drawn)	13µM*
Cc1ccc(C2Cn3nnc(-c4noc(COc5ccccc5)n4)c3CO2)cc1 (stereo not drawn)	-22%
CCOc1cc(=O)n2c(c1C(=O)Nc1ccc(OC)c(OC)c1)CCCC2	18%
COCCNC(=O)[C@@H]1C[C@H](Oc2ccccc2)CN1C(=O)c1cccn1C	-2%
CC(=O)NC1(C)CCN(Cc2cnc(-c3cccc(F)c3)s2)CC1	i
COc1ccc(OC)c(CNC(=O)C2Cn3cccc3C(=O)N2)c1 (stereo not drawn)	51%
C=CCNC(=O)[C@@H]1Cc2cn(Cc3cc(C)on3)c3cccc(c23)[C@H](CC(C)C)N1	-24%[44.1 µM]
CCOC(=O)c1cccc(NC(=O)c2ccc3nc(C(C)C)oc3c2)c1	i
COc1cc(-c2ncccc2C(=O)N2CCCC2)cc(OC)c1OC	-18%
CS(=O)(=O)N1CCCN(C(=O)CCc2ccccc2)c2ccccc21	6%
Cc1cc(C)cc(C(=O)NCCn2ccn3nc(-c4ccc(F)cc4)cc3c2=O)c1	i
SMILES	Pf Dd2 inh
Cc1ccc(-c2[nH]c3ccccc3c2SCCNC(=O)c2ccc(S(=O)(=O)N3CCOCC3)cc2)cc1	10µM*
CCOc1ccc(CNC(=O)c2cc(=O)[nH]c3ccc(S(=O)(=O)N4CCCC4)cc23)cc1	5%
Cn1c(=O)n([C@H]2CCCN(C(=O)Nc3ccc(F)cc3F)C2)c2ncccc21	i
Cn1nc(-c2ccc3c(c2)OCCO3)nc1N1CCCCC1	i
Cc1csc(NC(=O)[C@@H]2CCC[C@@H](NC(=O)c3ccccc3)CN(C)C(=O)C2)n1	i
Cc1cccc(C(=O)NC2CCN(c3cn[nH]c(=O)c3)CC2)c1	11%
CCCCN1C(=O)c2[nH]nc(-c3ccccc3O)c2C1c1ccc(OCc2ccccc2)cc1 (stereo not drawn)	1.4µM*
CCc1nc2c(c(-c3ccc(Cl)cc3)n1)CN(C(=O)c1ccccc1F)CC2	-11%
C[S+](=O)([O-])N1Cc2ccccc2CC2(CCCCN2Cc2ccccn2)C1 (stereo not drawn)	-11%
Cc1cccc(CN2CCCCC23Cc2ccccc2CNC3=O)n1 (stereo not drawn)	10µM*
Cc1cccc(N2CCN(C(=O)CCc3conc3-c3ccccc3)CC2)c1C	-23%
COc1ccc(-c2nc3cc(C)ccc3cc2CN2CCCC(O)C2)cc1OC (stereo not drawn)	-19%
Cc1nc([C@@H]2CN(C(=O)c3cc(C)n(Cc4ccco4)c3C)C[C@H]2C(N)=O)n[nH]1	8%
CC(C)N1C(=O)C2(CCCC2)C1C(=O)N1CCC(N2CCCCC2)CC1 (stereo not drawn)	-24%
CCOC(=O)N1CCc2c(sc3c2c(=O)n(-c2ccc(CC)cc2)c(=O)n3Cc2cccc(OC)c2)C1	-26%
CCC(C)NC(=O)c1sc2nc(C)c(C(=O)Nc3ccc(Cl)cc3)c(-c3ccc(Br)cc3)c2c1N (stereo not drawn)	18%
CCNC(=O)N1CC(C(=O)NC(C)c2ccccc2)CC(c2ccc(F)c(C)c2)C1 (stereo not drawn)	i
COc1ccc(CC(=O)Nc2ccc3nc(Nc4cccc(Cl)c4)cc(C)c3c2)cc1OC	i
COCCCn1c(C)cnc1C1CCN(C(=O)COc2ccccc2)C1 (stereo not drawn)	-18%
O=C([C@@H]1C[C@H](F)CN1C(=O)c1cccc(F)c1)N1CCOCC1	6%
COCCC(=O)N1CCC2(CC1)CC(Cc1nc(-c3ccncc3)no1)CCO2 (stereo not drawn)	-7%
O=C1NCCC[C@@H]1NC(=O)[C@H]1CN(C(=O)c2cccc(F)c2)CCN1S(=O)(=O)c1ccc(F)cc1	5%
CCOc1ccc(N2CC(c3nc4ccccc4n3CC(C)C)CC2=O)cc1 (stereo not drawn)	-4%
CCOc1ccc(NC(=O)COc2cccc(-c3nnc4n3CCCC4)c2)cc1	2.8µM*
Cc1ccc(CN[C@@H]2CO[C@H](CNC(=O)c3cccs3)[C@H]2O)cc1	i
SMILES	Pf Dd2 inh
CN(C)CCNC(=O)c1nc(-c2ccccc2)cc2[nH]ccc12	i
CCCNC(=O)CN1C(=O)NC(c2ccccc2OCC)C2=C1COC2=O (stereo not drawn)	1%
CCn1cc(S(=O)(=O)N2CCC(c3ncc(C)n3CCOC)C2)cn1 (stereo not drawn)	-30%
COc1ccc(NC(=O)CSc2nc(-c3ccccc3)c3ccccc3n2)cc1	27%
CCCN1CCC2(Cc3ccccc3CN(C(=O)CCCC(=O)O)C2)C1 (stereo not drawn)	-2%
CC(C)NC(=O)NC[C@H]1O[C@@H](CC(=O)NCc2cccnc2)[C@H](O)[C@@H]1O	20%[44.1 µM]
CC(C)(C)NC(=O)N1CCCOCCNC(=O)[C@@H]2CCC[C@@H]21	3%
COc1ccc(C(=O)N2CCOCC3(CN(Cc4cc(F)cc(F)c4)C3)C2)c(OC)n1	i
CCCC(=O)N1Cc2ccccc2CC2(CCN(Cc3ccncc3)C2)C1 (stereo not drawn)	11µM*
O=C(O)C1(CC2CC2)CCCN(Cc2ncccn2)C1 (stereo not drawn)	-3%
O=C1C(N2CCN(S(=O)(=O)c3ccc(F)cc3F)CC2)CCN1Cc1cccnc1 (stereo not drawn)	-8%
CCCNC(=O)N1CCOC[C@H](Oc2ccc(OC)cc2)C1	-17%[44.1 µM]
COc1ccc(CN2CCN(c3ncnc4sc5c(c34)CCCC5)CC2)cc1F	-25%
CCn1cnnc1CC1CCN(C(=O)C2CCCCC2)C1 (stereo not drawn)	14%
Cc1ccc(-c2c3c(=O)n(C)c(=O)n(C)c3c3c(-c4cccc(C)c4)nc4ccccc4n23)cc1	i
COc1ccc(CN2CC3(CCN(C(=O)CCc4nc5ccccc5[nH]4)CC3)C2=O)cc1	i
CCOc1ccccc1C1NC(=O)N(CC(=O)N(CC)c2ccccc2)C2=C1C(=O)OC2 (stereo not drawn)	i
CN(C)CCNC(=O)C[C@@H]1CCNC[C@@H]1Cc1cc(-c2ccc(C(C)(C)C)cc2)on1	i
CC1=C[C@@H](CNC(=O)c2ccccc2)[C@H](C(C)C)C[C@H]1CC(=O)N1CCCC1	11µM*
COCCNC(=O)[C@@H]1C[C@H](Oc2cccnc2)CN1C(=O)c1ccc(C)s1	14%
